Measured values published in PubChem BioAssay (Tox21).
Inconclusive results are not listed. Unmarked numbers belong to inactive results. Calls follow the shape of the dose curve; as a rule, active = well fitted cell-killing curve with a large enough effect in the repeat runs; inconclusive = weak or mixed curves, or effect the other way; inactive = no such curve, though single readings can be large or run the other way.

experiment: qHTS assay for small molecule activators of the heat shock response signaling pathway - cell viability counter screen (AID 743209); conditions: HSE-bla HeLa viability, CellTiter-Glo luminescence, 5 h; series mostly up to 62.6 µM; activity change, negative = cytotoxicity: at the top concentration; also: nearly all actives have a fitted effect of over 50% in size
Description: U.S. Tox21 Program National Center for Advancing Translational Sciences [NCATS] NIH Chemical Genomics Center [NCGC] U.S. Environmental Protection Agency [EPA] National Institutes of Environmental Health Sciences [NIEHS] National Toxicology Program [NTP] U.S. Food and Drug Administration [FDA] Tox21 Assay Overview: Various chemicals, environmental and physiological stress conditions may lead to the activation of heat shock response/ unfolded protein response (HSR/UPR). There are three heat shock transcription factors (HSFs) (HSF-1, -2, and -4) mediating transcriptional regulation of the human HSR. To identify the compounds that activate HSR signaling, HSE-bla HeLa cell line (Invitrogen, Carlsbad, CA, USA) containing a beta-lactamase reporter gene under the control of the heat shock response elements was used to screen Tox21 10K compound library. The cytotoxicity of the Tox21 compound library against the HSE-bla HeLa cell line was tested in parallel by measuring the cell viability using CellTiter-Glo assay (Promega, Madison, WI) in the same wells.
Tox21 Assay Protocol Summary: The CellSensor HSE-bla HeLa cells (Invitrogen, Carlsbad, CA, USA) were dispensed at 1500 cells/6uL/well into 1536-well black wall/clear bottom plates using a Multidrop combi (Thermo Fisher Scientific, Waltham, MA) dispenser. After the assay plates were incubated at 37 C and 5% CO2 overnight, 23 nL of compounds dissolved in DMSO, positive controls or DMSO only was transferred to the assay plate by a Pintool station (Kalypsys, San Diego, CA). The plates were incubated at 37 C for 5 h. After 1 uL of LiveBLAzerTM B/G FRET substrate was added using a Flying Reagent Dispenser (FRD, Beckman Coulter, Indianapolis, IN, USA), the plates were incubated at room temperature for 2.5 h, and fluorescence intensity was measured by an Envision plate reader (PerkinElmer, Shelton, CT). For cell viability readout that measures cytotoxicity, 3 ul/well of CellTiter-Glo reagent was added into the assay plates using a FRD. After 30 min incubation at room temperature, the luminescence intensity in the plates was measured using a ViewLux (PerkinElmer) plate reader.
% is scaled to controls: 0 for no effect and ±100 for the full control effect.

Structure (SMILES)	activity change, negative = cytotoxicity
COc1cccc(C(=O)NN(C(=O)c2cc(C)cc(C)c2)C(C)(C)C)c1C	-2.16%
O=CNC(N1CCN(C(NC=O)C(Cl)(Cl)Cl)CC1)C(Cl)(Cl)Cl (stereo not given)	0.0278%
NC1=NC(=O)C(c2ccccc2)O1 (stereo not given)	-6.44%
CC(C)CP(=S)(S)CC(C)C	16.4%
C=C(C)[C@@H]1CC=C(C=O)CC1	-10.1%
CC(C)(C)NCC(O)c1cc(Cl)c(N)c(Cl)c1 (stereo not given)	-8%
CCCSC(=O)N(CCC)CCC	0.018%
Nc1ccccc1Cl	-1.29%
CCC(Cl)[N+](=O)[O-] (stereo not given)	-5.81% [at 81.1 µM]
CNNC	6.97% [at 81.1 µM]
O=NN1CCN(N=O)CC1	-1.3%
Cc1ncc2n1-c1ccc(Cl)cc1C(c1ccccc1F)=NC2	6.05%
CCCCc1ccc(O)cc1	9.71%
Cc1nnc2n1-c1sc(CCC(=O)N3CCOCC3)cc1C(c1ccccc1Cl)=NC2	14.1%
Cc1ncc(CNC(=O)N(CCCl)N=O)c(N)n1	-1.28%
ClC(Cl)C(Cl)Cl	-1.96% [at 81.1 µM]
COC(C)(C)C	-4.62%
CC(C(=O)c1ccccc1)N(C)C (stereo not given)	-2.43%
CCOP(=O)(N=C1SCCS1)OCC	-6.31%
COc1cc(OC)nc(Sc2cccc(Cl)c2C(=O)O)n1	-8.17%

Structure (SMILES)	activity change, negative = cytotoxicity
O=[N+]([O-])c1ccc2c3c(cccc13)CC2	-8.84%
Cc1ccccc1CO[C@@H]1C[C@@]2(C(C)C)CC[C@]1(C)O2	-4.64%
CNC(=O)Oc1ccc(N(C)C)c(C)c1	3.92%
OCCSCSCCO	-2.88%
Fc1cc(Br)ccc1CBr	-2.24%
CC1=C(C(=O)Nc2ccccc2)S(=O)(=O)CCO1	-20.8%
CCOC(=O)NC(=S)Nc1ccccc1NC(=S)NC(=O)OCC	-5.13%
[As]#[In]	-1.37%
O=c1oc2ccccc2c(O)c1C1CCCc2ccccc21 (stereo not given)	-11.8%
O=C(NCO)NCO	-1.1% [at 81.1 µM]
CC(C(O)c1ccccc1)N(C)C/C=C/c1ccccc1 (stereo not given)	0.333%
O=C(N[C@H]1CN2CCC1CC2)c1cc2ccoc2cn1	2.23%
Cc1cc(C)c(C(=O)P(=O)(C(=O)c2c(C)cc(C)cc2C)c2ccccc2)c(C)c1	6.88%
CCN(CC)C(=O)[C@@H]1C=C2c3cccc4[nH]cc(c34)C[C@H]2N(C)C1	6.38% [at 232 µM]
CC(=O)C(Cl)Cl	-7% [at 81.1 µM]
COc1ccc2c(c1OC)CN1CCc3cc4c(cc3C1C2)OCO4 (stereo not given)	1.5%
O=C(Nc1ccccc1)c1ccccc1I	7.42%
CCS(=O)(=O)CCSP(=O)(OC)OC	6.37%
CCC(C)(C)c1cc(-n2nc3ccccc3n2)c(O)c(C(C)(C)CC)c1	-4.23% [at 81.1 µM]
Cc1cccc(C#N)c1	15.8%
